Pf Dd2 growth: blocks in vitro growth of P. falciparum Dd2; P. falciparum Dd2 growth, SYBR Green, 72 h; Potency, µM (titrated, usually from 28.9 µM), inactives show at the top dose activity, negative = inhibition, hits mostly inhibitors; actives 4.3% (n = 120,000); AID 1347417; active = well fitted inhibition curve with a large enough effect;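 also: plate controls were DMSO vehicle for no effect and reference drug for full effect; nearly all actives have a fitted effect of over 65% in size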
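Infected erythrocytes (Dd2, 0.3% parasitemia, 2.5% hematocrit final) are added to compound in RPMI-1640/Albumax II medium, grown 72 h at 37C in low oxygen, then lysed with saponin/Triton-X containing SYBR Green and read by fluorescence.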
Starred values were filed as active, the others as inactive; i = inactive; ! = not confirmed by another sample; [ ] = dose if it differs, or a comment. The sample as a whole holds a higher share of hits than the screen did. Potency is read from the fitted curve at half-maximal effect.

SMILES	Pf Dd2 growth
Cn1cc(C(=O)NCC2CN(C(=O)c3ccccc3)CC23CN(c2ccccc2)C3)cn1 (centres undefined)	i
COCCN1CCC(CN(Cc2ccncc2)C(=O)c2csc(C)n2)CC1	7.1%
CCCCCNC(=O)CC(c1cccc(OC)c1OC)c1c[nH]c2c(CC)cccc12 (centres undefined)	-21.5%
CN1C(=O)C2(CCN(Cc3cccc4ccccc34)C2)c2ccccc21 (centres undefined)	12.6µM*
CCc1ccc(NC(=O)c2cc3c(=O)n(Cc4cccs4)ccc3nc2C)cc1	12.6µM*
COC(=O)c1cccc(NC(=O)C2CCc3sc(C(=O)N(C)C)cc3C2)c1 (centres undefined)	i
CCc1ccc(N2CC(c3noc(Cc4ccccc4F)n3)CC2=O)cc1 (centres undefined)	-5.9%
CC(C)CCC(=O)N1CCC(OC2CCN(Cc3ccccc3)CC2)CC1	-27.2%
CC[C@H]1CN(S(=O)(=O)c2c(C)noc2C)CC[C@H]1CC(=O)N1CCC(C(=O)OC)CC1	-9.7%
COCc1ccc2c(c1)c(OC(C)(C)C(N)=O)nn2CCC(C)C	i
CCOc1ccc(C2CC(=O)c3c([nH]c(C(=O)OC4CCC(C)CC4)c3C)C2)cc1 (centres undefined)	-8.2%
Cc1ccc(NC(=O)C(=O)NCC(c2cccnc2)N2CCN(Cc3ccccc3)CC2)cc1 (centres undefined)	80.8%[0.594 µM]
COc1cccc(F)c1-c1ccc(COc2ccc3c(cnn3CCC(=O)O)c2)cc1	-19.7%[44.1 µM]
Cc1cc(C(=O)N2CCC3(CCC(=O)N(CCCn4ccnc4)C3)CC2)c(C)o1	5.7%
CCCN(C(=O)C(=O)Nc1ccc2nc3n(c(=O)c2c1)CCCCC3)c1ccc(OCC)cc1	-16.3%
COc1ccc(C2Cn3cnc(C(=O)N4CCC(C(=O)NC(C)c5ccccc5)CC4)c3CO2)cc1 (centres undefined)	-17.7%
COc1ccc(C2(C(=O)NCc3ccc4ccccc4c3)CCOCC2)cc1	-8.2%
Cc1cccc(CN2C[C@@H]3C(C(=O)Nc4ccccc4)=NO[C@@H]3C2)c1	-25.4%[44.1 µM]
CNc1nccc(N2CCC(CC(=O)NCCN3CCOCC3)CC2)n1	8.5%
c1ccc(-c2nc(-c3cnccn3)no2)c(OC2CCNC2)c1 (centres undefined)	i
Cc1nn(C)c2nc(-c3ccccn3)nc(NCc3ccc4c(c3)OCO4)c12	8.91µM*
Cc1ccc(-c2nnc(Nc3ccc(O)cc3)c3ccccc23)cc1S(=O)(=O)N1CCCCC1	10µM*
Cc1ccc(F)cc1S(=O)(=O)N1CC(c2nc(-c3ccncc3)no2)C1	i
CCCCn1cc(S(=O)(=O)c2ccc(C)c(C)c2)c(=O)c2cc(F)c(N3CCCC(C)C3)cc21 (centres undefined)	-7.5%
Cc1ccc(C)c(NC(=O)c2cnn(-c3ccc(F)cc3F)c2C2CCNCC2)c1	39.0%
SMILES	Pf Dd2 growth
Cn1ccnc1C(=O)N1CCCC1c1nc(CCOCC2CCCC2)no1 (centres undefined)	6.6%
COc1ccc(CN2CCOC[C@H]2c2ncc(-c3ccc(S(C)(=O)=O)cc3)[nH]2)cc1	i
COCCNC(=O)C[C@@H]1c2nc(NC(=O)c3ccnc(Cl)c3)sc2C[C@@H]2[C@](C)(CO)[C@H](O)CC[C@]21C	-20.9%
CC1=C(C(=O)Nc2cc(Cl)ccc2C)C(c2ccccc2F)n2ncnc2N1 (centres undefined)	10.1%
Cc1cccc(N2CCN(C(=O)c3ccc4c(Cl)c5c(nc4c3)CCCC5)CC2)c1C	11.2µM*
O=C(NCc1ccccc1)c1ccc(-c2cccc3c2CCNC3)o1	11.2µM*
CC(C)NC(=O)N(C1CC1)C1CCOC2(CCN(C(=O)c3ccc4nc[nH]c4c3)CC2)C1 (centres undefined)	35.4%
O=C1C(N2CCN(Cc3ccc[nH]3)CC2)CCN1Cc1ccccn1 (centres undefined)	-16.8%
Cc1noc(C)c1CC(=O)N1CCC(Cc2noc(-c3ccccc3)n2)C1 (centres undefined)	-16.7%
COCCNC(=O)c1ccc(OC)cc1OC1CCN(Cc2cccc3cccnc23)CC1	i
O=C(c1ccccc1Cl)N1CCC2(CC1)C(=O)NCN2Cc1ccc(Cl)cc1	-24.3%
Cc1ccc2nc(C3CCN(CC4CCCC4)CC3)[nH]c(=O)c2c1	11.5%[44.1 µM]
Cc1cc(C)c(NC(=O)Cn2cccc2-c2nc(-c3ccc4c(c3)OCO4)no2)c(C)c1	10.5%
CS(=O)(=O)c1ccc(OCC2(CNC(=O)c3ccc(C#N)cc3)C[C@@H](O)[C@@H](O)C2)cc1 (some centres undefined)	i
O=C(CN1CCC2(CC1)NC(=O)CC2C(=O)O)NCc1ccco1 (centres undefined)	0.5%
COc1ccc(CCNC(=O)c2c[nH]n3c(=O)c(Cc4ccccc4Cl)c(C)nc23)cc1OC	10µM*
COc1ccccc1-c1nc(C(=O)NCc2cccnc2)n2ccncc12	10µM*!
Cc1ccc(S(=O)(=O)c2cn(Cc3ccc(F)cc3)c3cc(F)c(F)cc3c2=O)cc1	13.4%
COc1cc(CN2CC=C(C)CC2)ccc1OCC(O)CN1CCSCC1 (centres undefined)	-13.7%
CN1C(=O)C2(CCN(C(=O)Cc3ccccc3Cl)C2)c2ccccc21 (centres undefined)	3.16µM*
COc1ccc(C(=O)/C=C/c2cn(CC(O)CN3CCc4ccccc43)c3ccccc23)cc1OC (centres undefined)	8.91µM*
C[C@]1(CO)[C@H]2Cc3sc(NC(=O)c4cccs4)nc3[C@@H](CC(=O)NCc3cccnc3)[C@]2(C)CC[C@H]1O	i

Bioassay records (PubChem BioAssay)
